The values below come from PubChem BioAssay (Tox21).

Molecules are shown by their SMILES. Inconclusive results are not listed. Active and inactive are the calls of the source. The call rests on the fitted dose curve; in most records, active means well fitted curve in the direction sought with a large enough effect in the signal ratio in the repeat runs (not every such curve was filed as active); inconclusive means weak or mixed curves, or a change in a side signal; inactive means no such curve, though single readings can be large or run the other way; the % refers to the signal ratio.

The nature of this assay: qHTS assay to identify small molecule agonists of the NFkB signaling pathway (AID 1159509). Particulars: NFkB-bla ME-180 cells, beta-lactamase FRET ratio, 5 h; series mostly up to 61 µM. The source says:
National Center for Advancing Translational Sciences [NCATS]
NIH Chemical Genomics Center [NCGC]
U.S. Environmental Protection Agency [EPA]
National Institutes of Environmental Health Sciences [NIEHS]
National Toxicology Program [NTP]
U.S. Food and Drug Administration [FDA]
Transcription factors and their stimulated target gene expression play pivotal roles across many cellular processes including responses to environmental stimuli. Proper regulation of associated pathways is critical to maintain cell health and function. Constitutive activation of transcription factor pathways has been implicated in tumors as it may block cellular functions such as apoptosis and lead to invasion and metastasis. One important transcription factor that stimulates gene expression in response to cytokines, UV radiation, and other stimuli is nuclear factor-kappa B (NFkB). To measure activation of the NFkB pathway, the CellSensor NFkB-bla ME-180 cell line (Life Technologies, Carlsbad, CA) that stably expresses beta-lactamase reporter gene under the regulation of a NF-kB response element was used. This assay allows measurement of the NFkB pathway activity induced by compounds in a ME-180 cell line. This system quantitates NF-kB activity using a FRET-based assay system where beta-lactamase expression disrupts FRET, allowing for fluorescent measurement of activity. This cell line has been used to screen the Tox21 10K compound library and to identify compounds that induce the NFkB pathway activity.
Tox21 Assay Protocol Summary:
NFkB-bla ME-180 cells were dispensed at 2,000 cells/6 uL of assay medium per well into black wall/clear-bottom 1536-well plates using a Multidrop Combi (ThermoFisher Scientific, Waltham, MA) dispenser. After the assay plates were incubated at 37 C and 5% CO2 for an overnight, 23 nL of compounds dissolved in DMSO, positive controls or DMSO only was transferred to the assay plate by a Pintool station (Kalypsys, San Diego, CA). The assay plates were incubated at 37 C and 5% CO2 for 5 hr. One uL of LiveBLAzer B/G FRET substrate (Life Technologies) was added using a Flying Reagent Dispenser (Aurora Discovery, San Diego, CA) and the plates were incubated at room temperature for 1.5 hr. Fluorescence intensity (405 nm excitation, 460 nm and 530 nm emissions) was measured using an Envision plate reader (PerkinElmer, Shelton, CT).
Take `COc1ccccc1OC`: the result was inactive.
The same measure for `C=CC(=O)OCCN(C)C`: “inactive”.
The same measure for `CC1N=C(N)OC1c1ccccc1` (stereo not given): “inactive”; for `CCC(=O)c1ccc(Cl)cc1`: “inactive”.
The same measure for `CCC(=O)OC1(c2ccccc2)CCN(C)CC1`: “inactive”; for `CON(C)C(=O)Nc1ccc(Br)c(Cl)c1`: “inactive”.
Take `COC(=O)c1ccccc1CS(=O)(=O)NC(=O)Nc1nc(OC)cc(OC)n1`: the result was inactive.
As for `CCOC(=O)C(Cl)Cc1cc(-n2nc(C)n(C(F)F)c2=O)c(F)cc1Cl` (stereo not given), the outcome was inactive.
For `CC#Cc1cc(C)nc(Nc2ccccc2)n1` the value was “inactive”; for `C[C@H](CN1CCOCC1)C(C(=O)N1CCCC1)(c1ccccc1)c1ccccc1`, “inactive”.
Consider `O=C(O)C(Cl)Br` (stereo not given), for which the outcome was inactive.
As to `N[C@@H](Cc1ccc(Oc2cc(I)c(O)c(I)c2)c(I)c1)C(=O)O`, the result was inactive.
The same measure for `CCOP(=O)(CN(CCO)CCO)OCC`: “inactive”; for `CS(=O)(=O)c1ccc(C(=O)C2C(=O)CCCC2=O)c(Cl)c1COCC(F)(F)F`: “inactive”; for `CC(Cl)(Cl)Cl`: “inactive”.
Regarding `CC[C@H](N)c1ccccc1`, the outcome was inactive.
For `CC(C)(C1CCC(O)CC1)C1CCC(O)CC1` (stereo not given) the value was “inactive”.
The same measure for `CC(C)(O)C(Cl)(Cl)Cl`: “inactive”.
In the case of `CCC(C)C(C)(COC(N)=O)COC(N)=O` (stereo not given), the result was inactive.
The same measure for `C=CCC1(C(C)CC)C(=O)NC(=O)NC1=O` (stereo not given): “inactive”; for `c1cncc([C@@H]2CCCCN2)c1`: “inactive”.
As to `O=C(Cl)C(Cl)(Cl)Cl`, the outcome was inactive.
As for `COC[C@@H](NC(C)=O)C(=O)NCc1ccccc1`, the outcome was inactive.
For `C[C@@H](N)[C@@H](O)c1ccccc1`, the result was inactive.
The same measure for `O=C/C=C/c1ccco1`: “inactive”.
On to `CCCCCCC1CCOC1=O` (stereo not given), for which the result was inactive.
Regarding `NC(=O)CS(=O)C(c1ccccc1)c1ccccc1` (stereo not given), the result was inactive.
For `CCOC(=O)N(C)N=O` the value was “inactive”; for `Cc1ccc2c(c1)C1CN(C)CCC1N2` (stereo not given), “inactive”; for `CCN(CC)CCOC(=O)C(O)(c1ccccc1)c1ccccc1`, “inactive”.
The same measure for `O=c1[nH]c2ccccc2o1`: “inactive”; for `CC(C)NCC(O)c1ccc([N+](=O)[O-])cc1` (stereo not given): “inactive”; for `C=C1CC[C@@]2(O)[C@H]3Cc4ccc(O)c5c4[C@@]2(CCN3CC2CC2)[C@H]1O5`: “inactive”.
For `ClCCCCCCCl` the value was “inactive”.
As to `C/C=C/CC#N`, the outcome was inactive.
The same measure for `CCCN1CCC[C@@H]2Cc3[nH]ncc3C[C@H]21`: “inactive”; for `Cn1c(CCCC(=O)O)nc2cc(N(CCCl)CCCl)ccc21`: “inactive”; for `CCC1(c2ccccc2)C(=O)N(COC)C(=O)N(COC)C1=O`: “inactive”.
For `CC[C@@H](CO)NC(=O)[C@@H]1C=C2c3cccc4[nH]cc(c34)C[C@H]2N(C)C1` the value was “inactive”; for `Cc1ccc(S(=O)(=O)N[C@@H](CCCCN)C(=O)CCl)cc1`, “inactive”.
